Assay results as given in PubChem BioAssay (EPA / NIEHS).
Active and inactive are the calls of the source. How the source made its calls: active means hit-call score of the fitted dose curve at least 0.9, where 1 is the maximum; inactive means score below 0.9.

Assays:
[1] = APR_HepG2_NuclearSize_72hr: Apredica 72-hour HepG2 Assay for Nuclear Size (AID 2282925); details: high-content imaging, actives raise or lower the signal
In short: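 HepG2 cells dosed 72 h at 0.39–200 uM (10 concentrations, duplicate) in 0.5% v/v DMSO final. Fixed, Hoechst 33342-stained nuclei imaged; nuclear diameter measured by automated image analysis. Bidirectional fit versus DMSO.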

[2] = ATG_CRE_CIS: Attagene CIS-FACTORIAL HepG2 Assay for human cAMP Responsive Element (CRE) binding protein 3 (AID 2282926); details: HepG2 CRE cis-reporter, Attagene multiplexed mRNA; actives raise or lower the signal
In short: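 Transfected HepG2 were treated for 24 hours, then RNA was extracted and reporter cDNA amplified with sequence-specific primers. Labelled fragments were separated by capillary electrophoresis, and the CRE signal was fitted bidirectionally with DMSO as baseline.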

[3] = target: CCAAT/enhancer-binding protein beta (Homo sapiens) (UniProt P17676); test: ATG_C_EBP_CIS: Attagene CIS-FACTORIAL HepG2 Assay for human CCAAT/Enhancer Binding Protein (C/EBP) beta (AID 2282927); details: HepG2 Attagene cis-factorial transcription factor reporter; actives raise or lower the signal
Chain of CCAAT/enhancer-binding protein beta (Homo sapiens) (P17676 whole entry, looked up): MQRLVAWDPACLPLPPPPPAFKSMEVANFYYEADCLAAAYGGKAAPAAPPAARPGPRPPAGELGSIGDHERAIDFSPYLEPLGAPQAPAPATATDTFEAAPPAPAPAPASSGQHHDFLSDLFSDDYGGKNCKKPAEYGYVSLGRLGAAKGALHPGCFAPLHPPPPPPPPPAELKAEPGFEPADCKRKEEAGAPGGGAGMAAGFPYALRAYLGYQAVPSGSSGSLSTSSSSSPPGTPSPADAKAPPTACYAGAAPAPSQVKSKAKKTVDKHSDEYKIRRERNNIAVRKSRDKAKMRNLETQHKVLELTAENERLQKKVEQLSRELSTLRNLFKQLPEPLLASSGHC
In short: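 Transiently transfected HepG2 (MRTU library, endogenous TF-driven promoters); 24 h dosing; total RNA → oligo(dT) RT → PCR → 6-FAM primer extension → HpaI digest → CE; fit bidirectionally vs DMSO.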

[4] = ATG_CMV_CIS: Attagene CIS-FACTORIAL HepG2 Assay for human CMV (Internal Marker) (AID 2282928); details: HepG2 CMV promoter reporter, transcription factor profiling; actives raise or lower the signal;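 further: endpoint acts as a background internal control marker rather than a target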
In short: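 Endogenous transcription factor activity read in HepG2 via transfected cis-promoter reporter units. After 24 h dosing, reporter mRNA measured by RT-PCR/capillary electrophoresis; gain or loss of signal fit relative to DMSO.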

[5] = ATG_DR4_LXR_CIS: Attagene CIS-FACTORIAL HepG2 Assay for human Liver X Receptor (LXR), DR4 submotif (AID 2282929); details: HepG2 Attagene DR4 cis-reporter, mRNA transcription; actives raise or lower the signal
In short: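 Cells were transfected with multiple reporter transcription units, exposed to chemicals for 24 hours, then lysed for RNA. Reporter mRNA induction was measured by RT-PCR with capillary electrophoresis detection and fitted in both directions relative to DMSO.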

[6] = target: Aryl hydrocarbon receptor (Homo sapiens) (UniProt P35869); test: ATG_Ahr_CIS: Attagene CIS-FACTORIAL HepG2 Assay for human Aryl Hydrocarbon Receptor (Ahr) (AID 2282930); details: HepG2 AhR cis-factorial reporter transcription; actives raise or lower the signal
Chain of Aryl hydrocarbon receptor (Homo sapiens) (P35869 whole entry, looked up): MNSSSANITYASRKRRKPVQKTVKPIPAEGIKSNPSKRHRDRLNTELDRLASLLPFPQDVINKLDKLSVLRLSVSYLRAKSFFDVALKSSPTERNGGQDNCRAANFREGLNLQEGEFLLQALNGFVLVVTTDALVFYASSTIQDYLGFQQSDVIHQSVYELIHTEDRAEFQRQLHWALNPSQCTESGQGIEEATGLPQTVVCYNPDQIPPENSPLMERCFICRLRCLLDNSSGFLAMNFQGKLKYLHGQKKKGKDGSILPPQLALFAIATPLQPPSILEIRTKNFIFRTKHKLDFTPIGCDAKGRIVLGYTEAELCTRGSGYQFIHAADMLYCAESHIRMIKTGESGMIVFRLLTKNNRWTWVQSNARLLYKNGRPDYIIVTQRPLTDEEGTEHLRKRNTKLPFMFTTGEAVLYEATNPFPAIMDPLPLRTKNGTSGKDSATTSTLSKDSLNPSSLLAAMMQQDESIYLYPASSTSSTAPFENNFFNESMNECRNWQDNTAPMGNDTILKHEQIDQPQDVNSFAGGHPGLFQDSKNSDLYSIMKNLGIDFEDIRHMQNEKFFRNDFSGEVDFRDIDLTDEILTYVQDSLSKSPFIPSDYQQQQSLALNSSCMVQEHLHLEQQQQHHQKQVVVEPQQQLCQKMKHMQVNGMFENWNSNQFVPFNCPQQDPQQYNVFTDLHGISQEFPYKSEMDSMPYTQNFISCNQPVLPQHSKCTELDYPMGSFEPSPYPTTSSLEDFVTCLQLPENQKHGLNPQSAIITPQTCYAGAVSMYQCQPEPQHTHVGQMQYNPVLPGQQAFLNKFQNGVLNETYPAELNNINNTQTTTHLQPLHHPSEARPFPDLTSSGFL
In short: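 Read-out: reporter mRNA quantified by RT-PCR with fluorescent primer extension and capillary electrophoresis. Human HepG2 liver cells carried transfected cis-promoter reporter units and were exposed to chemical for 24 h; gain or loss fitted relative to DMSO.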

[7] = ATG_AP_1_CIS: Attagene CIS-FACTORIAL HepG2 Assay for human Activator Protein 1 (AP-1) (AID 2282931); details: HepG2 Attagene cis-factorial AP-1 reporter mRNA; actives raise or lower the signal
In short: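 Endogenous transcription-factor activity in human HepG2 liver cells is read through a cis-promoter reporter transcript, sampled 24 h after dosing. Detection uses RT-PCR with capillary electrophoresis; values come from bidirectional fitting relative to DMSO.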

[8] = ATG_AP_2_CIS: Attagene CIS-FACTORIAL HepG2 Assay for human Activator Protein 2 (AP-2) (AID 2282932); details: HepG2 AP-2 cis-reporter, Attagene transcription factor profiling; actives raise or lower the signal
In short: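 Multiplexed mRNA reporter assay in HepG2: cis-regulated units report endogenous factor activity after 24 h treatment. Fluorescence from capillary electrophoresis of RT-PCR products gives the signal, with DMSO as baseline.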

[9] = ATG_BRE_CIS: Attagene CIS-FACTORIAL HepG2 Assay for human Bone Morphogenetic Protein (BMP) Response Element (BRE) (AID 2282933); details: HepG2 BMP response element reporter, Attagene transcription factor profiling; actives raise or lower the signal
In short: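 Fluorescence-labelled reporter cDNA fragments, separated by capillary electrophoresis, gave the signal for this component of a 52-readout multiplex. HepG2 cells were transfected, exposed to chemicals for 24 h, and compared with DMSO using bidirectional fitting.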

[10] = target: Retinoic acid receptor alpha (Homo sapiens) (UniProt P10276); test: ATG_DR5_RAR_CIS: Attagene CIS-FACTORIAL HepG2 Assay for human Retinoic Acid Receptor Alpha (RARE), DR5 submotif (AID 2282934); details: HepG2 Attagene cis-factorial RARE DR5 reporter, mRNA; actives raise or lower the signal;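 on AC50: reporter responds to endogenous RAR alpha beta and gamma in HepG2 not RARA alone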
Chain of Retinoic acid receptor alpha (Homo sapiens) (P10276 whole entry, looked up): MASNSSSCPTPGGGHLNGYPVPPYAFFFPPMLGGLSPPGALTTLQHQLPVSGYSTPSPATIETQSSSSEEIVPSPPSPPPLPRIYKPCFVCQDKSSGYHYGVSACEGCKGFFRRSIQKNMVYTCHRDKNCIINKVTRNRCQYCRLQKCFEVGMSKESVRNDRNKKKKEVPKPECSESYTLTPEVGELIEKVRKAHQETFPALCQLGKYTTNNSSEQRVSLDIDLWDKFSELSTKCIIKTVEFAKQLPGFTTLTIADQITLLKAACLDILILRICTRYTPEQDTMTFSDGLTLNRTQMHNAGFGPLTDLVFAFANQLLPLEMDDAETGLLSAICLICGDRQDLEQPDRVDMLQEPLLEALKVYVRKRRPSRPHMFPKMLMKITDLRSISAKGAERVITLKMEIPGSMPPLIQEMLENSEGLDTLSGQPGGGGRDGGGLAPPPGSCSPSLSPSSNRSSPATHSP
In short: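 Read-out: DR5-driven reporter transcript measured by RT-PCR, 6-FAM primer extension, HpaI digest and capillary electrophoresis. Human HepG2 liver cells carry transiently transfected cis-element reporter constructs; dosing lasts 24 h. Gain or loss of signal fitted against DMSO baseline.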

[11] = target: Transcription factor E2F1 (Homo sapiens) (UniProt Q01094); test: ATG_E2F_CIS: Attagene CIS-FACTORIAL HepG2 Assay for human E2F Transcription Factor 1 (AID 2282935); details: HepG2 Attagene cis-reporter, E2F reporter RNA transcripts; actives raise or lower the signal
Chain of Transcription factor E2F1 (Homo sapiens) (Q01094 whole entry, looked up): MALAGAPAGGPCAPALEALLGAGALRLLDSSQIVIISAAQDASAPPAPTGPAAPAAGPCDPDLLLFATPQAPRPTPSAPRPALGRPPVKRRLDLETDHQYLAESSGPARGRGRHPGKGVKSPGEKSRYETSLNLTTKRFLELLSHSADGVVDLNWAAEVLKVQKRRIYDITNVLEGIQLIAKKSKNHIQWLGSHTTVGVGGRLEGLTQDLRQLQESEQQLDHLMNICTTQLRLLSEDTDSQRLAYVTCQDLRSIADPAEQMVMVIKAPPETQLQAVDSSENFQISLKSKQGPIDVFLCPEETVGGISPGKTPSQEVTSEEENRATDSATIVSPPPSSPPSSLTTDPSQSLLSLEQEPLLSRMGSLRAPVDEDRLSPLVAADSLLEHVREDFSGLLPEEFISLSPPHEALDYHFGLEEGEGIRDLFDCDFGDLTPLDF
In short: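 Measures reporter transcript levels via RT-PCR with capillary electrophoresis detection in HepG2 cells harboring cis-regulated reporter units; 24 h post-dose; bidirectional curve fitting with DMSO as baseline.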

[12] = ATG_E_Box_CIS: Attagene CIS-FACTORIAL HepG2 Assay for human Enhancer Box (E-box) (AID 2282936); details: HepG2 E-box cis-reporter transcription, actives raise or lower the signal
In short: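 First, HepG2 cells receive multiple cis-regulated reporter constructs by transient transfection. Next, chemicals are applied for 24 h. Finally, reporter mRNA is quantified via RT-PCR and capillary electrophoresis, with DMSO as baseline.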

[13] = ATG_M_61_CIS: Attagene CIS-FACTORIAL HepG2 Assay for M61 Transcription Factor (Internal Marker) (AID 2282937); details: HepG2 Attagene CIS-FACTORIAL M61 internal marker reporter; actives raise or lower the signal
In short: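 Cells were transfected with reporter units under cis-regulatory promoters, treated with chemicals for 24 h, then lysed for RNA. Reporter transcripts were quantified by RT-PCR and capillary electrophoresis, and activity was fitted bidirectionally against DMSO.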

[14] = ATG_EGR_CIS: Attagene CIS-FACTORIAL HepG2 Assay for human Early Growth Response 1 (EGR1) (AID 2282938); details: HepG2 Attagene CIS-FACTORIAL EGR reporter mRNA; actives raise or lower the signal
In short: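 Endogenous TF activity in HepG2 liver cells was gauged through cis-promoter reporter constructs transiently transfected. After 24 h dosing, reporter mRNA was quantified by RT-PCR and capillary electrophoresis, and curves fitted in both directions versus DMSO.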

[15] = ATG_M_19_CIS: Attagene CIS-FACTORIAL HepG2 Assay for M19 Transcription Factor (Internal Marker) (AID 2282939); details: HepG2 Attagene CIS-FACTORIAL M19 internal marker reporter; actives raise or lower the signal
In short: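 HepG2, MRTU transient transfection, 24 h dosing. Total RNA → RT-PCR → 6-FAM primer extension → HpaI digest → CE fluorescence. Bidirectional curve fit, DMSO negative control.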

[16] = ATG_ERE_CIS: Attagene CIS-FACTORIAL HepG2 Assay for Estrogen Response Element (ERE) (AID 2282940); details: HepG2 ERE cis-reporter, Attagene RNA transcript; actives raise or lower the signal
In short: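 After a 24 h chemical treatment, RNA from reporter-transfected HepG2 cells is reverse-transcribed, PCR-amplified and fluorescently labelled. Fragments separated by capillary electrophoresis give reporter signal; DMSO serves as negative control.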

[17] = target: Hepatocyte nuclear factor 3-beta (Homo sapiens) (UniProt Q9Y261); test: ATG_FoxA2_CIS: Attagene CIS-FACTORIAL HepG2 Assay for human Forkhead box A2 (FOXA2) (AID 2282942); details: HepG2 cis-reporter transcription factor activity, 24 h; actives raise or lower the signal
Chain of Hepatocyte nuclear factor 3-beta (Homo sapiens) (Q9Y261 whole entry, looked up): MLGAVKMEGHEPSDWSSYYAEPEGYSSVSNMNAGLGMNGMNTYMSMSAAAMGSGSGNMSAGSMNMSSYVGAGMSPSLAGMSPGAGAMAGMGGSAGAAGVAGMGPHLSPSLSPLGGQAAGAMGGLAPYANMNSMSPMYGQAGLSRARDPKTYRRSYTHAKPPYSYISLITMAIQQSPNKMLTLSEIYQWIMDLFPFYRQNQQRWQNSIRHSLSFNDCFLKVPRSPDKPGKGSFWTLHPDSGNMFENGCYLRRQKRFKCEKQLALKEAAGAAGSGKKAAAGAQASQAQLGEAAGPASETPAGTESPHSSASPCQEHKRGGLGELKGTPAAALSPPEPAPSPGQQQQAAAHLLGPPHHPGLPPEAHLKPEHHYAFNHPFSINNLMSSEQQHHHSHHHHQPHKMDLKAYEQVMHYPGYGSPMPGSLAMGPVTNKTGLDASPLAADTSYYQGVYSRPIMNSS
In short: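 Endogenous transcription factor activity was read in HepG2 cells carrying transiently transfected cis-promoter reporter units. After 24 h dosing, reporter mRNA was quantified by RT-PCR and capillary electrophoresis, and values fitted bidirectionally versus DMSO.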

[18] = ATG_FoxO_CIS: Attagene CIS-FACTORIAL HepG2 Assay for human Forkhead box O (FoxO) (AID 2282943); details: HepG2 Attagene cis-reporter, FoxO element, mRNA; actives raise or lower the signal
In short: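 Read-out: fluorescence of 6-FAM-labelled reporter cDNA fragments resolved by capillary electrophoresis. Transiently transfected HepG2 cells were dosed for 24 h; activity fitted in both directions relative to DMSO controls.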

[19] = ATG_GATA_CIS: Attagene CIS-FACTORIAL HepG2 Assay for human GATA Binding Protein (AID 2282944); details: HepG2 GATA cis-element reporter, Attagene multiplex mRNA; actives raise or lower the signal
In short: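 Cells: HepG2, transiently transfected with cis-regulated reporter transcription units. Exposure: 24 h. Detection: RT-PCR plus capillary electrophoresis of FAM-labeled fragments. Analysis: bidirectional, DMSO as baseline.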

[20] = ATG_Ets_CIS: Attagene CIS-FACTORIAL HepG2 Assay for human Erythroblast Transformation Specific (ETS) (AID 2282941); details: HepG2 ETS cis-reporter transcription, actives raise or lower the signal
In short: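 Steps: transfect HepG2 with multiple reporter units; treat compound 24 h; isolate RNA, DNase-treat, reverse-transcribe; PCR-amplify, label with 6-FAM, digest with HpaI; separate by capillary electrophoresis. Activity fitted both directions versus DMSO.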

Measured: AC50

CCN(CC)c1nc(C)cc(OP(=S)(OC)OC)n1
inactive: [1] | [3] | [4] | [7] | [8] | [9] | [10] | [11] | [12] | [13] | [15] | [17] | [18] | [19]
active: [2] 21.9 µM | [5] 50 µM | [6] 30.7 µM | [14] 50 µM | [16] 12.7 µM

CC1(C)CON(Cc2ccccc2Cl)C1=O
active: [16] 50 µM
inactive: [1] | [2] | [3] | [4] | [5] | [6] | [7] | [8] | [9] | [10] | [11] | [13] | [14] | [15] | [17] | [18] | [19]

CC(C)(C)C(=O)C(Oc1ccc(Cl)cc1)n1cncn1 (configuration not stated)
active: [2] 41.9 µM | [3] 50 µM | [6] 34.7 µM | [7] 74.2 µM | [9] 50 µM | [10] 12.8 µM | [16] 20 µM
inactive: [1] | [4] | [5] | [8] | [11] | [12] | [13] | [14] | [15] | [17] | [18] | [19]

COCc1cnc(C2=NC(C)(C(C)C)C(=O)N2)c(C(=O)O)c1 (configuration not stated)
inactive: [1] | [2] | [3] | [4] | [5] | [6] | [7] | [8] | [9] | [10] | [11] | [13] | [14] | [15] | [16] | [17] | [18] | [19]

Clc1nc(Cl)nc(Nc2ccccc2Cl)n1
active: [2] 76.6 µM | [3] 75.5 µM | [4] 27.4 µM | [7] 50 µM
inactive: [1] | [5] | [6] | [8] | [9] | [10] | [12] | [13] | [14] | [15] | [16] | [17] | [18] | [19]

CCNP(=S)(OC)O/C(C)=C/C(=O)OC(C)C (configuration not stated)
inactive: [1] | [2] | [3] | [4] | [7] | [8] | [9] | [11] | [12] | [13] | [14] | [15] | [20] | [17] | [18] | [19]
active: [5] 50 µM | [6] 13.6 µM | [10] 13.6 µM | [16] 13.4 µM
